Assay [1] has as its target Lysosomal acid glucosylceramidase (Homo sapiens) (UniProt P04062). The assay can be described thus: Glucocerebrosidase-p2 (AID 348; in the data active = potency below about 10 µM; also: potency is read from the fitted curve at half-maximal effect). The settings on record: purified GBA, blue fluorogenic substrate, 40 min. A digest of the protocol: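 Normal human glucocerebrosidase (0.2 nM) with blue fluorogenic substrate (80 uM final) in citrate/phosphate pH 5.9 with 10mM sodium taurocholate, 0.01% tween-20; 40 min RT, NaOH/glycine stop; fluorescence Ex 365/Em 440; AC50 from a titration from 0.6 nM upwards.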

Assay [2] in a line: AP1 Signaling Pathway (AID 357).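 Also: ME-180 reporter cells stimulated with EGF at its EC50 level; % is scaled to controls: 0 for no effect and ±100 for the full control effect.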 Particulars: ME-180 AP-1-bla reporter, EGF-induced, beta-lactamase ratio, 5 h; at 7.69 µM (top of the series) unless noted. A digest of the protocol: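 Titration-series screen for positive or negative modulators of EC50 EGF-induced signaling in ME-180 cells carrying an AP-1-driven beta-lactamase reporter. After 5 hours at 37 degrees Celsius, CCF4 460nm/530nm emission ratio gave %Activity; AC50 values derived.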

The target in assay [3] is Cytochrome P450 1A2 (Homo sapiens) (UniProt P05177). Description: p450-cyp1a2 (AID 410; calls by dose curve; also: potency is read from the fitted curve at half-maximal effect;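 as to activity change, negative = inhibition: -100% = full effect of reference inhibitor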). The settings on record: recombinant CYP1A2, luciferin-ME demethylation, luminescence; series mostly up to 57 µM. A digest of the protocol: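 Read-out is luminescence from luciferin produced by CYP1A2 demethylation of Luciferin-ME (100uM, at Km). Detection reagent stopped the 60 min NADPH-dependent reaction; signals were normalized to 57 uM furafylline.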

The nature of assay [4]: NFAT Signaling Pathway (AID 444).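 Also: carbachol stimulus at about its EC50 of 1 µM final; % is scaled to controls: 0 for no effect and ±100 for the full control effect.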 The settings on record: Jurkat NFAT-bla M1, carbachol, beta-lactamase ratio, 5 h; at 7.69 µM (top of the series) unless noted. A digest of the protocol:
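Jurkat cells with NFAT-driven β-lactamase reporter and co-expressed M1 receptor, stimulated with carbachol (final 1 uM, ~EC50), compound titration, 5 h at 37 °C. CCF4 loaded 1 h at RT; 460/530 nm ratio gave %activity and AC50.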

The target in assay [5] is Glucocorticoid receptor (Homo sapiens) (UniProt P04150). The assay can be described thus: GR-EFC Redistribution (AID 451; calls by dose curve; also: potency is read from the fitted curve at half-maximal effect). Particulars: CHO-K1 GR-EFC translocation, beta-gal luminescence, 2 h. Put shortly:
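CHO-K1 cells expressing nuclear EA and GR-ED fragments of b-gal; compounds titrated up to 46 uM final, 2 h at 37 C. GR nuclear translocation read as complemented b-gal luminescence after 1 h RT detection.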

In assay [6] the target is 3',5'-cyclic-AMP phosphodiesterase 4B (Homo sapiens) (UniProt Q07343). The assay can be described thus: qHTS Assay for Inhibitors of PDE-IV (AID 607; active = well fitted activation curve with a large enough effect in the main read-out, with a control signal flat, not every such curve was filed as active; also: % of control where 0% means no effect). Particulars: HEK293 ACTOne CNG channel cells, membrane potential fluorescence; series mostly up to 22.9 µM. A digest of the protocol:
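HEK293 ACTOne cells with CNG channel (1000/well), endogenous PDE4; membrane potential dye, compounds up to 22.9 uM final. Fluorescence Ex 535/Em 590; RO 20-1724 (100 uM final) as reference.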

Assay [7] concerns the target Cytochrome P450 3A4 (Homo sapiens) (UniProt P08684). The assay can be described thus: qHTS Assay for Inhibitors and Substrates of Cytochrome P450 3A4 (AID 884; active = well fitted curve in the direction sought with a large enough effect; an effect the other way counts as inactive or inconclusive; also: potency is read from the fitted curve at half-maximal effect; nearly all actives have a fitted effect of over 50% in size). The settings on record: recombinant CYP3A4, Luciferin-PPXE luminescence; series mostly up to 57.1 µM. A digest of the protocol: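 Luminescent readout of luciferin produced by CYP3A4 (20 nM) dealkylation of Luciferin-PPXE, 25 uM (its KM). NADPH-driven reaction ran 60 min at RT after 10 min compound preincubation; data scaled to 57 uM ketoconazole as 100% inhibition.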

For assay [8] the target is unchanged. The assay can be described thus: qHTS Assay for Activators of Cytochrome P450 3A4 (AID 885; active = well fitted curve in the direction sought with a large enough effect; an effect the other way counts as inactive or inconclusive; also: nearly all actives have a fitted effect of over 65% in size). The settings on record: recombinant CYP3A4, Luciferin-PPXE luminescence, 60 min; series mostly up to 57.1 µM. Put shortly: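 Human CYP3A4 dealkylates Luciferin-PPXE to luciferin, which luciferase detection converts to light. Substrate was at its KM (25uM), buffer 200mM KPO4, reaction 60 min at RT.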
In general terms: qHTS replaces the single test concentration by a dilution series.

Assay [9] in a line: qHTS Assay for Lipid Storage Modulators (AID 1519; calls by dose curve). The settings on record: Drosophila S3 cells, BODIPY lipid droplet/cell ratio, laser cytometry, cells loaded with oleic acid; for activity change, negative = inhibition: at 57.5 µM (top of the series). Put shortly:
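Cells seeded at 5,000 per well were treated with compounds over a concentration series and loaded with oleic acid (400 uM, as added). Lipid droplet fluorescence (488 nm excitation, 500-530 nm channel) was read by laser-scanning cytometry and normalized to 20 uM Triacsin C.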

The nature of assay [10]: Primary qHTS for small molecule stabilizers of the endoplasmic reticulum resident proteome: Secreted ER Calcium Modulated Protein (SERCaMP) assay (AID 1508630; active = well fitted curve in the direction sought with a large enough effect; an effect the other way counts as inactive or inconclusive; also: % is scaled to controls: 0 for no effect and ±100 for the full control effect). Particulars: SH-SY5Y GLuc-SERCaMP (Gaussia luciferase released on ER calcium loss) secretion, thapsigargin, luminescence; series mostly up to 38.4 µM. Put shortly: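 The SH-SY5Y reporter protocol was run at 3 concentrations up to 38.3 uM (primary) or 11 concentrations (follow-up): 16 h compound, 100 nM thapsigargin for 4 h, then extracellular luciferase luminescence.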

The nature of assay [11]: Stat Signaling Pathway (AID 446).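 Also: ME-180 cervical cancer cells given 40 pM IL-6 alongside compound; SIE-controlled beta-lactamase reporter measured as 460/530 nm FRET emission ratio; % is scaled to controls: 0 for no effect and ±100 for the full control effect.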 The settings on record: ME-180 (cervical carcinoma) SIE beta-lactamase reporter, IL-6 stimulated, 5 h; at 7.69 µM (top of the series) unless noted. Put shortly:
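Normalization used AC90 stimulation (300 pM IL-6) and AC90 inhibition (125 nM pan-JAK inhibitor at 40 pM IL-6). The underlying signal is SIE-driven beta-lactamase in ME-180 cells after 5 h IL-6 exposure with compound.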

Assay [12] has as its target Mitogen-activated protein kinase 10 (Mus musculus) (UniProt Q61831). Description: JNK3 AlphaScreen Assay (AID 530). Particulars: JNK3 lysate, c-Jun phosphorylation; series mostly up to 57.1 µM. A digest of the protocol:
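HepG2 lysate (IL-1b/TNFa pre-activated) + biotin-GST-cJun 1-79 + anti-pSer73 cJun; cpd titration, 15 min RT; ATP 10 uM start; Tris pH 7.6, MgCl2, DTT, vanadate; beads in EDTA buffer; AlphaScreen.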
Background: In Alpha technology, singlet oxygen from a donor bead excites a nearby acceptor bead.

Assay [13] has as its target Cytochrome P450 2C19 (Homo sapiens) (UniProt P33261). The assay can be described thus: qHTS Assay for Inhibitors and Substrates of Cytochrome P450 2C19 (AID 899; active = well fitted curve in the direction sought with a large enough effect; an effect the other way counts as inactive or inconclusive; also: potency is read from the fitted curve at half-maximal effect; nearly all actives have a fitted effect of over 60% in size). Particulars: recombinant CYP2C19, luciferin-H EGE luminescence; series mostly up to 57.1 µM. A digest of the protocol:
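5 nM human CYP2C19 with 10uM Luciferin-H EGE (at KM) in 50mM KPO4, compound preincubated 10 min at 37C, then NADPH regeneration for 60 min at 37C. Luciferin read by luminescence after detection reagent; normalized to 57uM ketoconazole as full inhibition.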

A short description of assay [14]: Confirmation and Secondary Assay for Modulators of Hemoglobin Beta Chain Splicing at IVS2 654 locus (AID 910; active = well fitted curve in the direction sought with a large enough effect; an effect the other way counts as inactive or inconclusive;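 also: HeLa cells stably carrying EGFP split by mutant beta-globin IVS2-654 intron; % of control where 0% means no effect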). Particulars: HeLa EGFP-654 splicing reporter, GFP fluorescence, 48 h; series mostly up to 38.3 µM. Put shortly: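 HeLa cells stably expressing EGFP interrupted by β-globin IVS2-654 intron, seeded overnight in Opti-MEM/2% FCS, then treated 2 days at 37 °C. Restored splicing read as total peak GFP intensity per well by laser scanning cytometry (488 nm excitation, 500–520 nm emission); 500 nM antisense PNA as control.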

Assay [15] can be described thus: Confirmation and Secondary Assay for Modulators of Hemoglobin Beta Chain Splicing at IVS2 705 locus (AID 930; active = well fitted curve in the direction sought with a large enough effect; an effect the other way counts as inactive or inconclusive;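 also: HeLa cells stably expressing the EGFP-705 splicing reporter; GFP fluorescence per well restored by corrected splicing of the IVS2-705 intron in EGFP; % of control where 0% means no effect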). The settings on record: HeLa EGFP-705 splicing reporter, GFP fluorescence, 48 h; series mostly up to 38.3 µM. Put shortly: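 First, HeLa EGFP-705 cells are seeded at 500/well in Optimem with 2% FCS and left overnight. Next, compound or DMSO is added for 2 days. Finally wells are laser-scanned and total peak GFP intensity scored.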

Assay [16] addresses Cytochrome P450 2C9 (Homo sapiens) (UniProt P11712). The assay can be described thus: qHTS Assay for Inhibitors and Substrates of Cytochrome P450 2C9 (AID 883; active = well fitted curve in the direction sought with a large enough effect; an effect the other way counts as inactive or inconclusive; also: % is scaled to controls: 0 for no effect and ±100 for the full control effect; nearly all actives have a fitted effect of over 60% in size). The settings on record: recombinant CYP2C9, luciferin-H luminescence, 60 min; series mostly up to 57.1 µM. Put shortly:
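Human CYP2C9 (10nM) with Luciferin-H at 100uM (its KM) in 25mM KPO4; compound preincubated 10 min at 37C, then NADPH regeneration for 60 min at 37C. Luciferin read by luminescence after detection reagent; normalized to 57uM sulphaphenazole as full inhibition.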

Setting [17] is: measured here: cell count channel max response.
Setting [18] is: measured here: lipid channel max response.

Results filed as inconclusive are left out. Calls of active or inactive are those of the source. Unless noted, calls follow the shape of the dose curve; as a rule, active = well fitted curve in either direction with a large enough effect (not every such curve was filed as active); inconclusive = small, poorly fitted or top-dose-only effect, or another doubt; inactive = flat fitted curve, though single readings scatter.

Chain of Glucocorticoid receptor (Homo sapiens) (P04150 whole entry, looked up, the tested form may be a part): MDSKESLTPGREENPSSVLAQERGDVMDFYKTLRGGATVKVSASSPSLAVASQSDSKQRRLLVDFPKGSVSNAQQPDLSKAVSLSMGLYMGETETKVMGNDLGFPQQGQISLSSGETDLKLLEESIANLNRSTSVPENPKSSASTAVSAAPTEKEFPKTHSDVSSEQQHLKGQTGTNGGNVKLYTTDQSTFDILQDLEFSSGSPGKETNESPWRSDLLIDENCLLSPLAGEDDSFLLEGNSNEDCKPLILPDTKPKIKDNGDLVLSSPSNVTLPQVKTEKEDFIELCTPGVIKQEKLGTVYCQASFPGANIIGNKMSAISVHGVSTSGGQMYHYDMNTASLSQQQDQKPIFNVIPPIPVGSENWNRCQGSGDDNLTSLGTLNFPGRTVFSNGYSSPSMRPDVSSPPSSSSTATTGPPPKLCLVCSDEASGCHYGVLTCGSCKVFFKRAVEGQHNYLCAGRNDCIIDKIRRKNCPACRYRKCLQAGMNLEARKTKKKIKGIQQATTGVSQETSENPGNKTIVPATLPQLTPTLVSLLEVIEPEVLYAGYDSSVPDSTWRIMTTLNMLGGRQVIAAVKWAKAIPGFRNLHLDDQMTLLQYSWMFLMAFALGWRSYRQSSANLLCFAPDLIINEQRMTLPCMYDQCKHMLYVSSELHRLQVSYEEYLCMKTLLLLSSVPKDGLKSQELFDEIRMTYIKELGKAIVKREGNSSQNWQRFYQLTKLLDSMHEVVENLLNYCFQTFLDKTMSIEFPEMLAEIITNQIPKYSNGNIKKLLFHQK
Chain of 3',5'-cyclic-AMP phosphodiesterase 4B (Homo sapiens) (Q07343 whole entry, looked up): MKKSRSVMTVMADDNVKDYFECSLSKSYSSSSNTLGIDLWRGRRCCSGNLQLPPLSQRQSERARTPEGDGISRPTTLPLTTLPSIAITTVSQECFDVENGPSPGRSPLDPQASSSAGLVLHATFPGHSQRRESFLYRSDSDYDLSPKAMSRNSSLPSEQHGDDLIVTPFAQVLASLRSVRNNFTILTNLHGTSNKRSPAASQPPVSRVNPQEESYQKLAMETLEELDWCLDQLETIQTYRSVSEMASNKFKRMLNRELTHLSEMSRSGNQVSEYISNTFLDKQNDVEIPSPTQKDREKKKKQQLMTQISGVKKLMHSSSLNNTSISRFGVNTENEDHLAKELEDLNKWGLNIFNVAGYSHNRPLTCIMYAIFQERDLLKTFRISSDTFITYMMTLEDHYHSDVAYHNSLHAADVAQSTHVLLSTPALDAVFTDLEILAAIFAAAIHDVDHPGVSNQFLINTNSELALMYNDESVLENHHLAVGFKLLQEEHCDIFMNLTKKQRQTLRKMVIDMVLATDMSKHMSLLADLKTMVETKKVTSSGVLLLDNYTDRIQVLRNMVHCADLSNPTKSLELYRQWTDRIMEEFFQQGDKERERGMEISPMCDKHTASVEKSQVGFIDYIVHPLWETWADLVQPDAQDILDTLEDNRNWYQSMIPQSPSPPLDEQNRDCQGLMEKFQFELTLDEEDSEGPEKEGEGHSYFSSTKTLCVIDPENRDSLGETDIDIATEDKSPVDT
Chain of Cytochrome P450 1A2 (Homo sapiens) (P05177 whole entry, looked up): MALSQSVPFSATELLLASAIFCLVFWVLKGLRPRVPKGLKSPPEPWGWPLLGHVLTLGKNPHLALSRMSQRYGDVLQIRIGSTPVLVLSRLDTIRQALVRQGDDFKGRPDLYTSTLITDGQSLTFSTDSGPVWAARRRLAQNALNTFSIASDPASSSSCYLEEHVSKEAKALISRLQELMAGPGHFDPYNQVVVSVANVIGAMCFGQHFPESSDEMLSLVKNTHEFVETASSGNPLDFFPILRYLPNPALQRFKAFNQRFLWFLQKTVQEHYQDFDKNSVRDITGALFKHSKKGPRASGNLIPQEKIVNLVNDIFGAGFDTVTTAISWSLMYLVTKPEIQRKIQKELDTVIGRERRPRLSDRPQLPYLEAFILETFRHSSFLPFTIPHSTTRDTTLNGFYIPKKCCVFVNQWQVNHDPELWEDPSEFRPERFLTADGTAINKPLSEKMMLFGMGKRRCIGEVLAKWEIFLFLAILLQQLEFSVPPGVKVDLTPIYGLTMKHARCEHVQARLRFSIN
Chain of Cytochrome P450 3A4 (Homo sapiens) (P08684 whole entry, looked up): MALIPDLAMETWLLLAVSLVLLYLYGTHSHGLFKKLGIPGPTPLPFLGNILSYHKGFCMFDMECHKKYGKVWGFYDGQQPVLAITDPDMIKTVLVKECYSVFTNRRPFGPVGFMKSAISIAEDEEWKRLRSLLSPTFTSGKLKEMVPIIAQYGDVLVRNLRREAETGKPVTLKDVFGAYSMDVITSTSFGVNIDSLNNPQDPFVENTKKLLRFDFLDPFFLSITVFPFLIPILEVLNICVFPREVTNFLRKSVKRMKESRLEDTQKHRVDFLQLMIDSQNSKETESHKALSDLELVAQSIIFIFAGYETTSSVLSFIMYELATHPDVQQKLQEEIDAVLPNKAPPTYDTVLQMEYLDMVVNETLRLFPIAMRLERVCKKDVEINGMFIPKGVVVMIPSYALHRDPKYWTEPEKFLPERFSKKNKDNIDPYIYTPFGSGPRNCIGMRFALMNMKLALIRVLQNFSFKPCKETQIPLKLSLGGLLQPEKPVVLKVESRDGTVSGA
Chain of Lysosomal acid glucosylceramidase (Homo sapiens) (P04062 whole entry, looked up): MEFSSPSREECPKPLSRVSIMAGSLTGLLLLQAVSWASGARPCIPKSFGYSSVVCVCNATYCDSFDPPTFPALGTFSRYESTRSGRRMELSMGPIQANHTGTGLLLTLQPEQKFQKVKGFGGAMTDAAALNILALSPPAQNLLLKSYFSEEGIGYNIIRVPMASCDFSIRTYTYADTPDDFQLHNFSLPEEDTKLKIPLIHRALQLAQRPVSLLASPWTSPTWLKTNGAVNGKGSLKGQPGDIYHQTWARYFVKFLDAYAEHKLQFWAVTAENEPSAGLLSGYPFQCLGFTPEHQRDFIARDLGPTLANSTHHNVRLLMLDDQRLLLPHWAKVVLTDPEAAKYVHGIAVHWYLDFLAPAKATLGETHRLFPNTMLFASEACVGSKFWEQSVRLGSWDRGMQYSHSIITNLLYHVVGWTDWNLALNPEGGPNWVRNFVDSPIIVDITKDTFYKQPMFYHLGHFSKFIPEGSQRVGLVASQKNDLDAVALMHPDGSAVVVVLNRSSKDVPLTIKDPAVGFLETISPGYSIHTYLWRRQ
Chain of Cytochrome P450 2C19 (Homo sapiens) (P33261 whole entry, looked up): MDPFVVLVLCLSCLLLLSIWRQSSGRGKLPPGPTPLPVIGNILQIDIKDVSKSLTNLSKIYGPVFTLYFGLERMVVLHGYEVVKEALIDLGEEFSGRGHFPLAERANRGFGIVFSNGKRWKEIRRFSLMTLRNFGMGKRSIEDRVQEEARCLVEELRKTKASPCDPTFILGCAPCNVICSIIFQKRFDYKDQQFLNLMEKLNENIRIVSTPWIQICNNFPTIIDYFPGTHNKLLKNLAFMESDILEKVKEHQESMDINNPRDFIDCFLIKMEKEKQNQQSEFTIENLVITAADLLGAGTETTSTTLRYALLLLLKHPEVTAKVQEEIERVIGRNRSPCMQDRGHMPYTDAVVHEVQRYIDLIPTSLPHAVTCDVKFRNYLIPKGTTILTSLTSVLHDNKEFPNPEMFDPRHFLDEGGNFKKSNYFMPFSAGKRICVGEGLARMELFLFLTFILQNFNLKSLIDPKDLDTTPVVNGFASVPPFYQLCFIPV
Chain of Cytochrome P450 2C9 (Homo sapiens) (P11712 whole entry, looked up): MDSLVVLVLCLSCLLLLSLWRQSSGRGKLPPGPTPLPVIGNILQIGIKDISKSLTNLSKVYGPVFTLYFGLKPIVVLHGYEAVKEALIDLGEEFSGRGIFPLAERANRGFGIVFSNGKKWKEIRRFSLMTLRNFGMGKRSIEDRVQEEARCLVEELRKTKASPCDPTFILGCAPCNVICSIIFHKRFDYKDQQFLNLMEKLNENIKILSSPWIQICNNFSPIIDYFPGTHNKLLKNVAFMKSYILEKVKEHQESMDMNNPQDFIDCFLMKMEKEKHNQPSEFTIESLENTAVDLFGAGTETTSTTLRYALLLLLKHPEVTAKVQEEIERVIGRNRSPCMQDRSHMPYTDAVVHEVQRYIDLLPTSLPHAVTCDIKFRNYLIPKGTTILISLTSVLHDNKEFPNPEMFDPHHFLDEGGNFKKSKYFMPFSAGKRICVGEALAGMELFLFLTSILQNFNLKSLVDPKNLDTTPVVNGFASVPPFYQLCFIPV

Turning to `O=C(c1ccncc1)N1CCC2(CC1)CN(c1cccc(-c3ccccc3)c1)C2`, the Potency in assay [1] was > 11.4 µM (inactive); in assay [3], 15.8 µM (active); in assay [5], > 46 µM (inactive); in assay [7], 7.94 µM (active). Besides, the activity change, negative = inhibition in assay [2] is -2.83% (inactive); in assay [4], 7.15% (inactive); in assay [9] it was -2.24% (inactive). Moreover, the Potency entry in assay [6], in [8] and in assay [10] was “inactive” throughout. Further, the max response in [9] (setting [17]) came out at 13.1%; in assay [9] (setting [18]) it was 11.3%.

As to `c1ccc(CNc2ccnc(-c3ccoc3)n2)cc1`, the Potency is > 11.4 µM (inactive) in [1], 2.51 µM (active) in assay [3], > 46 µM (inactive) in assay [5] and 3.98 µM (active) in assay [13]. Moreover, the activity change, negative = inhibition in assay [2] was -4.42% (inactive); in assay [4], 4.39% (inactive); in assay [9], 9.38% (inactive). In addition, in assay [11], the activity, negative = inhibition is 10.2% (inactive). Moreover, the result in assay [12], in assay [14] and in assay [15] was inactive. For the same compound, the Potency result in [8] and in assay [10] was “inactive” in each case. The max response stood at 7.25% in assay [9] (setting [17]) and 15% in assay [9] (setting [18]).

As to `CS(=O)(=O)N1CCC2(CC1)CN(c1ccncc1)C2`, in [1], the Potency is > 11.4 µM (inactive). Further, the activity change, negative = inhibition in assay [2] was -2.13% (inactive); in [4], -17.7% (inactive); in [9], 4.12% (inactive). Also, the Potency entry in [3], in [6] and in assay [10] was “inactive” each time. In addition, in assay [11], the activity, negative = inhibition is -0.0709% (inactive). Further, the call in [12] was inactive. For the same compound, the max response is -19.4% in assay [9] (setting [17]) and -21.8% in assay [9] (setting [18]).

In the case of `COc1ccc(C(=O)N2CCC3(CC2)CN(C(=O)Nc2cccc(C#N)c2)C3)cc1`, the Potency in [1] is > 11.4 µM (inactive); in assay [5] it was > 46 µM (inactive). The activity change, negative = inhibition was -3.72% (inactive) in [2], 16.2% (inactive) in assay [4] and 6.5% (inactive) in assay [9]. For the same compound, the Potency entry in assay [3], in [6], in assay [8] and in assay [10] was “inactive” throughout. Besides, in assay [12], the result was inactive. Moreover, the max response in assay [9] (setting [17]) stood at 13.9%; in assay [9] (setting [18]), 18.3%.

On to `CS(=O)(=O)N1CCC2(CC1)CN(c1cccc(-c3ccccc3)c1)C2`, for which the Potency is > 11.4 µM (inactive) in assay [1], 5.01 µM (active) in [3] and > 46 µM (inactive) in [5]. For the same compound, the results for the activity change, negative = inhibition in assay [2], in assay [4] and in [9] were 6.38% (inactive), 9.12% (inactive) and -16.1% (inactive), respectively. Besides, in assay [11], the activity, negative = inhibition is -14.9% (inactive). Also, the Potency entry in assay [6], in assay [16] and in assay [10] was “inactive” in each case. The max response in assay [9] (setting [17]) is -11.7%; in [9] (setting [18]), -21%.

`O=C(c1ccncc1)N1CCC2(CC1)CCN(c1ccccc1)CC2`: the results for the Potency in [1] and in [5] were > 11.4 µM (inactive) and > 46 µM (inactive), respectively. Further, the values for the activity change, negative = inhibition in [2] and in assay [9] were -1.33% (inactive) and 2.16% (inactive), respectively. Also, the Potency result in assay [3], in [6] and in [10] was “inactive” each time. Moreover, in assay [11], the activity, negative = inhibition is -1.17% (inactive). Also, the compound was classed as inactive in [12]. Besides, the figures for the max response in [9] (setting [17]) and in assay [9] (setting [18]) were 0.126% and 6.62%, respectively.

Regarding `O=S(=O)(c1ccccc1)N1CCC[C@@]2(CCN(c3ccccc3)C2)C1`, the Potency was > 11.4 µM (inactive) in assay [1]; 3.98 µM (active) in [3]; > 46 µM (inactive) in [5]; 5.01 µM (active) in assay [7]; 0.316 µM (active) in [13]. Further, the activity change, negative = inhibition is -10.1% (inactive) in [2], -13.8% (inactive) in [4] and -16% (inactive) in assay [9]. In addition, the activity, negative = inhibition in assay [11] was -4.22% (inactive). Further, the Potency result in [8] and in [10] was “inactive” in each case. Besides, the max response in assay [9] (setting [17]) is 5.79%; in [9] (setting [18]), -9.53%.

Values taken from PubChem BioAssay (NCATS).
